From PubChem
Shown are actives, neighbours in structure and some others; about 2.2% of the full set was active somewhere.
EBNA-1 inhibitor: blocks EBNA-1 binding to DNA; EBNA-1 DNA binding, fluorescence polarization; inhibition, % at 14.8 µM; 300,000 compounds, 0.34% hits; in the data active means inhibition above about 28%
ZTA DNA inh: blocks Epstein-Barr virus ZTA, an EBNA-1 counter-screen. 320,000 compounds, 0.15% hits. inhibition, % at 11 µM. P03206. ZTA-DNA binding, fluorescence polarization; in the data active means inhibition above about 33%
Target sequence (P03206 whole entry, looked up): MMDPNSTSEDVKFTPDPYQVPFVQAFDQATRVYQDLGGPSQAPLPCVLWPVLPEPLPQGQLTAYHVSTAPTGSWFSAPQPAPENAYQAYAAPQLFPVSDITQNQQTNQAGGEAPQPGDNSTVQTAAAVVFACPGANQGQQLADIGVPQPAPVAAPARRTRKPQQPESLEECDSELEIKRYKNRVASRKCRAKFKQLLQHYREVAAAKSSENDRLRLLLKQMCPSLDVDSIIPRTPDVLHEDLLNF
PolyA inhibitor: yeast polyadenylation inhibition | S. cerevisiae SKY197-pL101 polyadenylation reporter, beta-gal luminescence; efflux-impaired pdr1/pdr3 knockout yeast; score 100 = 6 SD above DMSO | AID 1875 | activity score, % at 12 µM | 300,000 compounds, 0.02% hits;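 active means lowest replicate activity score at least 50, where 100 means six control SD above control mean; inconclusive means lowest score under 50 but half or more replicates reach 50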;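 further: yeast exposed to compound for 9 h at 30 °C; higher score means more reporter readthrough which indicates perturbed polyadenylation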
NALP3 yeast inh: NALP3 inhibition in yeast | 330,000 compounds, 0.39% hits | Yeast reconstituted NLRP3/ASC/caspase-1, beta-gal luminescence, 24 h | inhibition, % at 10 µM;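 active means inhibition of 50% or more; inactive means inhibition below 50%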;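 further: plate controls were induced DMSO wells for no effect and uninduced yeast grown without galactose for full effect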
dFosB act: mouse delta FosB homodimer activation | P13346 | purified delta FosB, TAMRA-CDK5 oligo fluorescence polarization; percent of positive-control signal above neutral wells | activation, % at 25 µM | 340,000 compounds, 0.99% hits | AID 493131;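 active means mean activation above about 17%, with every replicate also reaching it, limit read from the data, passing the limit was not always enough; inconclusive means only one of the two conditions met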
Target sequence (P13346 whole entry, looked up): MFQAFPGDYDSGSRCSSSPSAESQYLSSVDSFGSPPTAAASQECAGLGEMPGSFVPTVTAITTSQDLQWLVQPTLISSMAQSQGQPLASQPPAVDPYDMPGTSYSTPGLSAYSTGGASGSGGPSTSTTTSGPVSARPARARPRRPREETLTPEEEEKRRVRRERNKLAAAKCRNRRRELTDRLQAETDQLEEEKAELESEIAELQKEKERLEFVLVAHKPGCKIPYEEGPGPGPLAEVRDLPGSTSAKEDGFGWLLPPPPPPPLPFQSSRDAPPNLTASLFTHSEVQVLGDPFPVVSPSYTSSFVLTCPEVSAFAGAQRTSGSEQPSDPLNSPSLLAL
NALP1 inh: blocks the NALP1 inflammasome reconstituted in yeast; S. cerevisiae NALP1/ASC/caspase-1 growth, X-gal OD620, 72 h; inhibition, % at 10 µM; 280,000 compounds, 0.61% hits; in the data active means inhibition mostly above about 24%, no sharp cut-off; inactive means mostly below about 32%
EBNA-1 confirm: EBNA-1 (EBV) inhibition, confirmation | Recombinant EBNA-1 DBD, Cy5-DNA fluorescence polarization | 830 compounds, 35% hits | inhibition, % at 14.8 µM | shares compounds with EBNA-1 inhibitor;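 active means mean inhibition across replicates above a set limit taken from the earlier primary screen, cut at about 28% in these data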;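 further: plate controls were EBNA-1 protein with DMSO for no effect and wells lacking EBNA-1 for full effect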
ZTA DNA inh trip: ZTA (EBV) inhibition, triplicate counter-screen | shares compounds with EBNA-1 inhibitor | Zta-ZRE DNA binding, Cy5 fluorescence polarization | inhibition, % at 11.1 µM | 830 tested, under 10 active | AID 2328;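 active means mean inhibition over triplicates above a set limit taken from the primary EBNA-1 screen, cut at about 37% in these data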;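 further: purified full length Zta protein with Cy5 labeled ZRE DNA probe; 0% = Zta with DMSO and 100% = wells lacking Zta protein; inhibitors lower polarization by freeing the labeled DNA probe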
Numbers without * were called inactive; u = inconclusive; x = no result given; ! = not confirmed by another sample.

SMILES	EBNA-1 inhibitor	ZTA DNA inh	PolyA inhibitor	NALP3 yeast inh	dFosB act	NALP1 inh	EBNA-1 confirm	ZTA DNA inh trip
Cc1cccc2c1c(N=NC(N)=S)c(O)n2C1OC(CO)C(O)C(O)C1O (centres undefined)	-1.2	-5.5	12.4	18.0	-5.7	-19.3	x	x
CCOc1ccc2nc(SC3CC(=O)N(c4ccccc4)C3=O)sc2c1 (centres undefined)	32.8*	1.6	11.3	5.2	5.4	16.7	1.1	-1.5
NS(=O)(=O)c1ccc(NC(=S)NC(=O)c2ccc3c(c2)OCO3)cc1	61.1*	10.2	6.4	-17.0	-0.4	15.1	72.3*	21.6
COc1ccc(-n2c(SCC(=O)Nc3ccccc3)nnc2-c2ccc(NS(=O)(=O)c3ccc(C)cc3)cc2)cc1	70.7*	-3.2	1.9	10.0	u	0.2	27.8*	1.1
COc1cccc(C2=Nc3cccc4cccc(c34)N2)c1	-10.7	-6.7	u	5.7	8.0	38.8	x	x
N#Cc1ccc(C23CC4(C2)[C@H](CN(CC2CCCCC2)[C@@H]4c2ccccc2)C3c2ccccc2)cc1 (some centres undefined)	9.3	11.0	8.4	15.0	0.3	x	x	x
COc1ccc(Cn2cccc(NC(=O)Nc3cccc(C#N)c3)c2=O)cc1	105.7*	24.4	0.0	-1.0	9.1	9.6	117.3*	1.2
COCCn1c(=N)c(S(=O)(=O)c2ccc(F)cc2)cc2c(=O)n3ccccc3nc21	-3.4	-5.0	15.1	12.7	-3.1	-3.3	x	x
CC(C)C[C@@]12C(=O)N(c3cccc(F)c3)C(=O)N1[C@H](c1ccc(Cl)cc1)[C@@H]1C(=O)N(C3CCCCC3)C(=O)[C@@H]12	0.8	-18.4	13.1	7.2	-6.6	x	x	x
O=C(CC(Sc1n[nH]c(-c2ccccc2)n1)c1ccccc1)NCc1ccccc1 (centres undefined)	32.8*	2.0	-2.4	4.7	-4.6	38.9	9.8	8.6
O=C(Nc1ccc(F)cc1)N(Cc1ccco1)Cc1cc2cc3c(cc2[nH]c1=O)OCO3	28.1*	-0.4	-22.4	2.0	11.3	27.2	12.3	5.0
Cc1nccn1CCOc1ccc(Cl)cc1	-12.7	-1.6	5.2	4.8	0.4	12.9	x	x
O=C(NCC(F)(F)F)Nc1cccnc1	79.8*	-6.8	x	10.9	1.1	-7.8	2.9	2.2
O=C(CCNS(=O)(=O)c1ccc(Br)cc1)NNC(=O)C1COc2ccccc2O1 (centres undefined)	x	x	x	17.2	-3.5	x	x	x
CC1=Nc2ccc(C)cc2/C1=C/c1c(N)n2oc(C)cc2nc1=O	28.1*!	19.4	4.2	11.3	4.5	-10.3	32.7*	1.2
Cc1ccccc1NS(=O)(=O)c1ccc(C(=O)NCCCN2CCCC2=O)cc1	3.5	13.6	-0.5	18.7	-8.0	x	x	x
COc1cccc(NC(=O)C2CCN(C(=O)NC3CCCCC3)CC2)c1	8.5	-3.0	-10.2	2.8	-2.3	25.1	x	x
COc1ccccc1CN1C(=O)[C@@H]2C(CC(N)=O)NC3(C(=O)Nc4c3ccc(Cl)c4C)[C@@H]2C1=O (some centres undefined)	28.2*	7.8	3.8	-1.5	-1.9	4.3	48.7*	-6.6
Oc1ccc(N=Nc2ccccc2C(F)(F)F)c2cccnc12	95.1*	4.7	16.5	23.1	-6.4	5.6	-1.4	1.5
CCn1c(O)c(/C=C2\C=Nc3ccccc32)sc1=O	28.2*	-6.7	-17.5	5.0	-1.5	-9.2	13.8	9.3
CN(Cc1c(F)cccc1Cl)C(=O)c1cnc2ccccc2n1	2.3	-3.2	-1.7	24.3	-9.1	20.8	x	x
Cc1ccc(C2OC(=O)C=C2c2ccccc2)cc1 (centres undefined)	3.3	-10.1	5.4	-12.7	-8.7	x	x	x
COc1cc(NC(=O)c2ccc(C)c([N+](=O)[O-])c2)ccc1NC(=O)c1ccco1	51.0*	-11.6	-10.8	7.6	x	4.7	14.3	-6.2
COC(=O)C1=C(C)NC2=C(C(=O)c3ccccc32)C1c1cccc(OC)c1 (centres undefined)	27.9*	-5.2	-25.7	19.5	-1.4	x	37.7*	4.4
Cc1c(C#N)c(N)nc2c3c(sc12)NC(=O)CC3c1ccccc1 (centres undefined)	62.7*	-22.9	-12.3	10.1	5.4	28.0	24.6	-1.8
SMILES	EBNA-1 inhibitor	ZTA DNA inh	PolyA inhibitor	NALP3 yeast inh	dFosB act	NALP1 inh	EBNA-1 confirm	ZTA DNA inh trip
Cc1cc(N/N=C/c2c(O)ccc3ccccc23)nc(-c2ccccc2O)n1	49.0*	12.1	-8.4	19.5	-3.0	22.1	20.5	1.2
COc1ccc(CN(C)C(=O)[C@H](Cc2ccccc2)NC(=O)c2ccco2)c(OC)c1	x	1.6	x	6.2	-5.0	x	x	x
COCCNC(=O)C(c1ccc(C)cc1)N(C(=O)CCC(=O)Nc1ccccn1)c1ccccc1C (centres undefined)	2.1	-4.3	5.6	5.4	-17.4	13.7	x	x
O=C(CCS(=O)(=O)c1ccc(F)cc1)Nc1nc(-c2ccncc2)cs1	-17.9	-5.2	-0.5	6.0	-9.7	-2.3	x	x
COc1ccc(N=C2NC(=O)/C(=C\C=C\c3ccccc3)S2)cc1	-1.1	3.1	16.0	19.7	2.0	-1.7	x	x
COc1cc(S(=O)(=O)n2cnc3ccccc32)ccc1Br	3.5	-2.8	4.9	5.3	7.1	14.0	x	x
CCOC(=O)C1=C(C)Nc2nc(SCC)nn2C1c1ccc(OC)cc1 (centres undefined)	32.5*	1.8	6.8	7.6	-2.7	16.1	6.2	2.3
COc1cc(/C=N/NC(=O)c2ccoc2C)ccc1O	-7.4	-10.0	4.0	-15.9	2.8	5.8	x	x
COc1ccc(NC(=O)COc2ccc3c(C)cc(=O)oc3c2)cc1S(=O)(=O)N1CCCCC1	100.8*	16.9	-10.3	10.5	5.3	x	66.7*	10.5
CCn1c(CNC(C)=O)nnc1SCC(=O)c1ccc(Br)cc1	-0.1	4.3	7.4	3.5	-0.8	-2.8	x	x
CCc1cccc(N(C(=O)c2csnn2)C(C(=O)NC2CCCCC2)c2ccncc2)c1 (centres undefined)	-5.7	-17.2	1.2	8.9	-10.7	-16.4	x	x
Cc1ccnc(NS(=O)(=O)c2ccc(NC(=O)c3cc(-c4ccc(Br)cc4)nc4ccccc34)cc2)n1	31.9*	19.0	2.4	2.1	-9.3	21.5	0.0	-6.2
N#CC(C#N)=C1NC2(CCCCC2)Cc2ccccc21	7.9	6.8	3.0	1.5	-5.6	6.3	x	x
